Screens as filed in PubChem.
KB-3-1 cytotox – KB-3-1 parental cell cytotoxicity | Potency, µM (series often up to 46.1 µM), most hits filed as cytotoxic | KB-3-1 viability, CellTiter-Glo ATP luminescence, 72 h | AID 1347075 | 400,000 tested, 1.4% active; further: on the % scale 0 is the no-effect control and ±100 the full control effect; nearly all actives have a fitted effect of over 60% in size
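Using CellTiter-Glo luminescence, growth of non-resistant KB-3-1 adenocarcinoma cells is assessed 72 h after pin-tool compound addition at 37 °C. Normalized responses across the concentration series yield fitted curves.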
HT1080-NT tox – kills 2HG-producing HT-1080-NT fibrosarcoma cells | Potency, µM (series often up to 46.1 µM), inactives show top-dose activity, negative = less viability, hits mostly cytotoxic | HT-1080-NT fibrosarcoma viability, CellTiter-Glo ATP luminescence, 48 h | 360,000 tested, 1.6% active;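 further: NT is the 2HG producing partner of a matched IDH1 knockdown line; 0% = DMSO-treated cells and -100% = media-only wells without cells; nearly all actives have a fitted effect of over 55% in size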
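Compounds were tested in concentration-response format on HT-1080-NT cells for 48 hours at 37 degrees C. Cell viability came from CellTiter-Glo luminescence; curves were classified by r2, response magnitude and activity.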
SW480 rereplic – induces DNA re-replication in SW480 colon adenocarcinoma cells; AID 624297; Potency, µM (top dose mostly 46.1 µM), without a hit: at the top dose re-replication activation, actives largely listed as activators; SW480 DNA re-replication, Hoechst DNA content imaging, 48 h; 340,000 tested, 1.8% active; further: % of control where 0% means no effect; nearly all actives have a fitted effect of over 55% in size
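First, 250 cells per well were seeded. Next, compound or vehicle (23 nL) was pinned in, plates sat 48 hr at 37 C. Finally Hoechst was added for 40 min before fluorescence scanning.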
KB-V1 MDR tox – KB-V1 MDR subline cytotoxicity; KB-V1 MDR cells viability, CellTiter-Glo, 72 h; Potency, µM (doses to about 46.1 µM), usual class: cytotoxic; 400,000 tested, 3.4% active; AID 1347076; further: on the % scale 0 is the no-effect control and ±100 the full control effect; nearly all actives have a fitted effect of over 60% in size
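Following 72 h at 37 degrees C with compound, KB-V1 cell viability was read by CellTiter-Glo luminescence, medium being phenol-red-free DMEM plus 10% FBS; concentration-response parameters came from normalized, curve-fitted qHTS data.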
MCF10A rerep – inducers of DNA re-replication in MCF 10A breast cells; Potency, µM (titrated, usually from 46.1 µM), for the others: at the highest dose activity, positive = re-replication, actives largely listed as activators; 350,000 tested, 2.9% active; MCF 10A DNA re-replication, Hoechst nuclear intensity, 48 h; further: % of control where 0% means no effect; nearly all actives have a fitted effect of over 50% in size
HT1080 IDH1KD tx – toxicity to HT-1080 IDH1 knockdown cells (counter line); HT-1080 IDH1 knockdown viability, ATP luminescence, 48 h; Potency, µM (highest dose often 46.1 µM), for inactives: at the highest dose activity, negative = toxicity, hits mostly cytotoxic; AID 686971; 360,000 tested, 2% active;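 further: 0% = DMSO wells and -100% = cell-free medium wells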
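HT-1080-IDH1KD cells (IDH1 knocked down), 750/well in RPMI with 5% FBS, treated with compound 48 h at 37 degrees C. Viability by CellTiter-Glo luminescence, normalised to DMSO and no-cell wells; concentration-response curves classed.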
Active calls of the source: *; i = inactive; u = inconclusive; ! = a repeat was not active. Shown are actives, neighbours in structure and some others; about 7.9% of the full set was active somewhere. The call rests on the fitted dose curve; in most records, active means well fitted curve in the direction sought with a large enough effect; inconclusive means small, poorly fitted or top-dose-only effect, or another doubt; inactive means no such curve, though single readings can be large; an effect the other way counts as inactive or inconclusive. Potency means the concentration at half of the fitted maximal effect.

SMILES | KB-3-1 cytotox | HT1080-NT tox | SW480 rereplic | KB-V1 MDR tox | MCF10A rerep | HT1080 IDH1KD tx
CN(C)CCC(=O)N1c2ccccc2Sc2ccc(Cl)cc21 | i | -3.5% | u | i | u | u
Cc1[nH]c2ccccc2c1C(=O)C(C)OC(=O)c1ccc(NC(=O)CC#N)cc1 (configuration not stated) | i | -8.2% | -3.7% | i | 17.9% | 6.3%
COc1ccc(OC)c(CN2CCN(C(=O)c3cccs3)CC2)c1 | i | 17.7% | 6.8% | 20.6µM* | 7.0% | 13.6%
O=C(COC(=O)c1c(Cl)cccc1Cl)Nc1ccccc1Br | i | -1.2% | 7.2% | 18.4µM* | u | 3.0%
CC(C)N=c1c([N+](=O)[O-])nn(C)n1O | i | -1.4% | u | i | 0.731µM* | -2.6%
O=C(NCCCN1CCCC1)c1ccc2c(Cl)c3c(nc2c1)CCCC3 | i | 18.4µM* | -7.6% | u | 11.8% | 23.1µM*
Cc1ccn2c(=O)cc(C)nc2c1 | i | -0.7% | -2.1% | i | 2.6% | 0.5%
CCN1CCCc2cc(CN(CCN3CCOCC3)C(=S)Nc3cccc(C)c3)ccc21 | u | -19.4% | 25.9% | i | 4.5% | -11.5%
Cc1ccc(S(=O)(=O)Nc2ccnc3ccccc23)cc1 | i | -12.0% | -5.5% | i | 8.2% | -7.0%
Cc1ccc(S(=O)(=O)CCC(=O)NC2CCCCC2)cc1 | i | 10.8% | -4.6% | i | 3.5% | 4.5%
O=C(COC(=O)c1ccc([N+](=O)[O-])cc1)Nc1cccnc1Cl | u | 9.7% | -6.0% | i | -1.0% | 7.2%
CC1CCCN(CCCOc2ccc(Cl)cc2Br)C1 (configuration not stated) | u | -1.2% | 5.6% | 16.4µM* | u | -18.9%
COc1ccc(C(=O)N2CCCCCCC2)cc1OC1CCN(C(C)C)CC1 | i | -5.7% | 21.4% | i | u | 13.4%
C=CCNc1ncnc2c1[nH]c1ccc(Cl)cc12 | 8.2µM* | -0.9% | 0.6% | u | 19.6% | -26.9%
COC(=O)c1cnc(Oc2c(Cl)cc(N)cc2Cl)cc1C(F)(F)F | i | u | u | i | u | 16.4µM*
NC(=O)COc1ccc2oc(-c3ccccc3)cc(=O)c2c1 | i | u | -23.9% | u | 17.0% | 29.2%
COCCN=c1scc(-c2ccc3c(c2)NC(=O)CO3)n1/N=C(\C)c1ccc(O)cc1 | u | u | u | i | u | u
CCOc1ccc2nc(SCC(=O)Nc3ccc4c(c3)OCO4)sc2c1 | i | -8.2% | 24.6% | 16.4µM* | 3.2% | -1.7%
CCOC(=O)c1c(C)c(C(=O)O)n(C)c1C | i | 0.1% | 0.2% | i | 4.8% | 9.8%
Cc1cc(C)c2c(N)c(C(=O)Nc3ccccc3F)sc2n1 | i | 4.5% | 5.2% | i | 29.1µM* | 14.1%
O=S(=O)(c1ccccc1)c1nc(-c2ccco2)oc1NCCCN1CCOCC1 | i | -2.0% | 2.7% | i | -2.1% | 2.8%
CCOc1ccc(Br)cc1S(=O)(=O)NC1CCCC1 | i | 1.8% | -3.6% | 16.4µM* | 10.6% | 2.0%
CCOC(=O)c1ccc(NS(=O)(=O)c2cc(-c3nnnn3C(C)C)ccc2OC)cc1 | i | -3.9% | -4.8% | i | u | -1.9%
CC(=O)C[C@H](O)CC(=O)[C@@H]1OC(=O)CCCCCc2ccccc21 | i | 3.3% | u | i | -16.0% | 9.9%
